Growth data for eleven molecules are collected here from PubChem BioAssay (NCI).

Some test systems named below: HCT-15 colon; SNB-75 CNS; SNB-19 CNS; U251 CNS; PC-3 prostate; SK-MEL-5 melanoma; UACC-62 melanoma; LOX IMVI melanoma; SK-MEL-28 melanoma; HT29 colon.
What all share (assay): NCI-60 one-dose screen, 48 h (100 = growth as untreated, 0 = no growth, -100 = all killed)
Common to all, as to conditions: 10 µM

The panel holds about 83,000 compounds, 20% with a hit somewhere; the sample as a whole holds those more often.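 The test compound was applied at a single concentration to cells in 96-well plates for 48 hours, and percent growth was recorded.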 Unmarked numbers belong to inactive results. The source made the active and inactive calls. Rule for the calls: active = growth percent below 10; inactive = the rest.

As for `COc1ccc(-c2cc(/C=C3\C(=O)Nc4cc(Cl)ccc43)[nH]n2)cc1`, the growth in the experiment with HCT-15 colon is 28.6%; in the experiment with SNB-75 CNS it was -27.5% (active); in the experiment on SNB-19 CNS it was 49%; in the experiment with U251 CNS, 40.1%; in the experiment with PC-3 prostate it was 14%; in the experiment with SK-MEL-5 melanoma, 25.1%. Besides, the figures for the growth in the experiment with UACC-62 melanoma, in the experiment on LOX IMVI melanoma and in the experiment on SK-MEL-28 melanoma were 32.4%, 38.2% and 50.5%, respectively.
As for `COc1cc(Cn2c(-c3ccccc3)c(Cl)c3c2-c2oncc2CC3)cc(OC)c1`, the growth in the experiment on HCT-15 colon was 80.8%; with SNB-75 CNS, 94.8%; in the experiment with SNB-19 CNS, 85.3%; in the experiment with U251 CNS, 37.3%; in the experiment on PC-3 prostate, 60.8%; with SK-MEL-5 melanoma, 109%. The growth with UACC-62 melanoma is 55.4%; in the experiment with SK-MEL-28 melanoma, 92.3%.
As for `COc1ccc(Nc2ccnc(N3CCN(c4ccnc5cc(Cl)ccc45)CC3)n2)cc1`, the growth with HT29 colon is -6.34% (active); in the experiment with SNB-75 CNS, -20.9% (active); in the experiment with SNB-19 CNS, 28.7%; with U251 CNS, 8.61% (active); in the experiment on PC-3 prostate, 0.553% (active); with SK-MEL-5 melanoma it was -55.1% (active). For the same molecule, the growth with UACC-62 melanoma is -4.07% (active); in the experiment on LOX IMVI melanoma, 4.18% (active); with SK-MEL-28 melanoma it was 5.19% (active).
For the molecule `C/C=C\COc1cc(C)c(Cl)cc1Cl`, the growth in the experiment with HCT-15 colon is 109%; with SNB-75 CNS, 88.9%; in the experiment on SNB-19 CNS, 97.3%; in the experiment with U251 CNS, 94.6%; in the experiment on PC-3 prostate it was 98.5%; in the experiment with SK-MEL-5 melanoma, 99.6%. Further, the growth in the experiment with UACC-62 melanoma is 100%; in the experiment with LOX IMVI melanoma it was 106%; with SK-MEL-28 melanoma, 104%.
Take `CCOC(=O)c1cc2c(n1Cc1ccccc1)-c1oncc1CC2`: the growth is 65.3% with HCT-15 colon; 89.2% in the experiment with SNB-75 CNS; 86.2% with SNB-19 CNS; 95.6% in the experiment on U251 CNS; 76.2% in the experiment with PC-3 prostate; 73.5% in the experiment with SK-MEL-5 melanoma. The growth is 75.8% in the experiment on UACC-62 melanoma, 80.9% in the experiment on LOX IMVI melanoma and 89.8% in the experiment on SK-MEL-28 melanoma.
In the case of `O=C(Cn1ccc(=O)[nH]c1=O)c1ccc([N+](=O)[O-])o1`, the growth in the experiment with HCT-15 colon is 94.7%; with SNB-75 CNS, 103%; in the experiment with SNB-19 CNS, 120%; with U251 CNS it was 95.2%; in the experiment with PC-3 prostate, 85.8%; in the experiment with SK-MEL-5 melanoma, 90.7%. Further, the figures for the growth with UACC-62 melanoma, with LOX IMVI melanoma and in the experiment on SK-MEL-28 melanoma were 87%, 80% and 95.3%, respectively.
Regarding `CN1/C(=C\C(I)C(I)C2=[N+](C)c3ccccc3C2(C)C)C(C)(C)c2ccccc21` (configuration not stated), the growth was 13.8% in the experiment with HCT-15 colon; 14.5% in the experiment with SNB-75 CNS; 18.9% in the experiment with SNB-19 CNS; 7.67% (active) in the experiment with U251 CNS; 5.52% (active) in the experiment on PC-3 prostate; -97.4% (active) in the experiment with SK-MEL-5 melanoma. The results for the growth in the experiment with UACC-62 melanoma, in the experiment on LOX IMVI melanoma and with SK-MEL-28 melanoma were 19.4%, 12% and 28.5%, respectively.
For the molecule `CCN(CC)CC(O)CNc1ccnc2cc(Cl)c(Cl)cc12` (configuration not stated), the growth was 69.5% in the experiment on HCT-15 colon; 92.9% in the experiment with SNB-75 CNS; 110% in the experiment with SNB-19 CNS; 75.4% in the experiment with U251 CNS; 80% in the experiment on PC-3 prostate; 84.7% in the experiment on SK-MEL-5 melanoma. In addition, the growth in the experiment on UACC-62 melanoma was 92.8%; in the experiment with LOX IMVI melanoma, 73.9%; in the experiment on SK-MEL-28 melanoma, 97.6%.
As to `CN(C)CCCN1c2ccccc2Sc2ccc(C(F)(F)F)cc21`, the growth is 17.3% in the experiment on HCT-15 colon; -2.79% (active) with SNB-75 CNS; 35.9% in the experiment on SNB-19 CNS; 19.5% in the experiment on U251 CNS; 23.3% in the experiment with PC-3 prostate; -95.4% (active) in the experiment on SK-MEL-5 melanoma. Besides, the growth was -52.6% (active) with UACC-62 melanoma, -75.3% (active) with LOX IMVI melanoma and -64.1% (active) in the experiment with SK-MEL-28 melanoma.
Take `CCCn1c(=O)c2c(nc(-c3cccc(OCCCCl)c3)n2C)n(CCC)c1=O`: the growth with HCT-15 colon was 69.1%; in the experiment on SNB-75 CNS, -12.7% (active); in the experiment with SNB-19 CNS it was 32.9%; with U251 CNS, 17%; in the experiment with PC-3 prostate it was 62.3%; with SK-MEL-5 melanoma it was 64.9%. The growth with UACC-62 melanoma was 78.9%; with LOX IMVI melanoma it was 48.5%; with SK-MEL-28 melanoma it was 81.7%.
Turning to `Nc1cc(O)cc(O)c1`, the growth in the experiment with HCT-15 colon was 97.9%; with SNB-75 CNS it was 91.8%; in the experiment with SNB-19 CNS it was 96.5%; in the experiment with U251 CNS, 104%; in the experiment with PC-3 prostate it was 96.6%; in the experiment with SK-MEL-5 melanoma, 109%. Also, the figures for the growth with UACC-62 melanoma and in the experiment on SK-MEL-28 melanoma were 94.7% and 101%, respectively.
